# Rows were chosen to be rich in hits. Some 5.4% of all compounds tested hit in one or more screens of this group.
# MPTP inh: permeability transition pore inhibition; isolated mouse mitochondria, Ca2+ swelling absorbance, 30 min; inhibition, % at 10 µM; 1.4% of 360,000 active; AID 602449;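 active = inhibition of 50% or more, scaled per plate between neutral and stimulator controls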
# Calb FLC: affects C. albicans growth with fluconazole. AID 1979. C. albicans CaCi-2 (fluconazole-resistant clinical isolate) + fluconazole, Alamar Blue growth, 48 h. growth inhibition, % (concentration not given with the values). 0.57% of 300,000 active;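 active = growth inhibition above about 58% in most replicates, limit read from the data, passing the limit was not always enough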;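 note: all wells also contain fluconazole at 8 µg/ml as a sub-toxic cotreatment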
# SKKanGAS inh: inhibitors of SKKanGAS S. pyogenes growth in kanamycin (SK-promoter or general growth effect). BacTiter-Glo, 6 h. inhibition, % at 7.5 µM. 1.3% of 300,000 active;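 active = mean replicate score, as percent of positive control median, at least 50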;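 note: strain carries kanamycin resistance gene driven by streptokinase promoter and grows in 40 µg/ml kanamycin; loss of luminescence reflects streptokinase promoter inhibition or plain growth inhibition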
# CSC inhib: cancer stem cell inhibition; 1.1% of 300,000 active; inhibition, % at 7.5 µM; AID 2717; cancer stem cell-like cells viability, luminescence; in the data active = inhibition above about 75%; tested in HMLE shEcad cells
# Beta cell apopt: beta cell apoptosis inhibition; INS-1E cytokine-induced death, ATP luminescence, 48 h; percent of positive-control rescue, neutral wells zero; AID 435005; 0.8% of 300,000 active; protection from apoptosis, % (test concentration not listed);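 active = Every replicate reaches about 75%, or at least half do and their mean reaches it too, limit read from the data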;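 note: higher means more ATP so stronger rescue from cytokine killing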
# Mdm2 MdmX PPI: inhibitors of human Mdm2/MdmX interaction. O15151+Q00987. SaOS-2 split-luciferase Mdm2/MdmX complementation, luminescence. inhibition, % at 8 µM. 3% of 330,000 active. AID 485346;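 active = inhibition of at least 50% at 8 µM in the primary screen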
# Target sequence (O15151 whole entry, looked up): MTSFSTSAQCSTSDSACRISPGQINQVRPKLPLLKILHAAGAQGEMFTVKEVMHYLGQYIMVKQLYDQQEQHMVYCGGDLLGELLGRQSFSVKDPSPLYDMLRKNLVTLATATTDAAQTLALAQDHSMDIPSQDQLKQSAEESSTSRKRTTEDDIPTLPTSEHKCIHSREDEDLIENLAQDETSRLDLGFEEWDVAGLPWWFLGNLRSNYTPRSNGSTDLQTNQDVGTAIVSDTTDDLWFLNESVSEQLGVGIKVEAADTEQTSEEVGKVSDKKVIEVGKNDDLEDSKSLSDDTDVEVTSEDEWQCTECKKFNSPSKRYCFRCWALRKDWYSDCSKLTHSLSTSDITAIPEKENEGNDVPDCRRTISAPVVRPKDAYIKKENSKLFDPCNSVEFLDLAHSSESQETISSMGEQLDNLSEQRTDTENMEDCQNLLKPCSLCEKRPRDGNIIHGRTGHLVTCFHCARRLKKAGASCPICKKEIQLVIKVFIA
# Target sequence (Q00987 whole entry, looked up): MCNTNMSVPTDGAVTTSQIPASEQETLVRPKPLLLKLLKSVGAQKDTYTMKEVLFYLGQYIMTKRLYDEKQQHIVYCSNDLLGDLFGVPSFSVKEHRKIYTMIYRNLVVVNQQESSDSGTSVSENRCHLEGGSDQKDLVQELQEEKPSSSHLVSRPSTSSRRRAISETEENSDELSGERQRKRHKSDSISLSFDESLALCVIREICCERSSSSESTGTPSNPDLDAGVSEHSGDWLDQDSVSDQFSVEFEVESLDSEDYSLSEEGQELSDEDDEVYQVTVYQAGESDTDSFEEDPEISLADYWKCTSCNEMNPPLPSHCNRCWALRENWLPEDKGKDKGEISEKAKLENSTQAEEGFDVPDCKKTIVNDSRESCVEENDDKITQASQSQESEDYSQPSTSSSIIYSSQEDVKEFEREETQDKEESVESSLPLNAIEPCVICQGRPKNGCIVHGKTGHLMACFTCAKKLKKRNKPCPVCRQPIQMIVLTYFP
# Mdm2 MdmX conf: human Mdm2/MdmX binding inhibition, confirmed; shares compounds with Mdm2 MdmX PPI; luminescent assay; inhibition, % at 8 µM; 55% of 10,000 active; AID 489028; in the data active = inhibition above about 40%
# FLuc counter: full-length luciferase inhibition in Mdm2/MdmX counter-screen; shares compounds with Mdm2 MdmX PPI; SaOS-2 full-length luciferase counterscreen, luminescence; inhibition, % at 8 µM; 77% of 6,200 active; AID 504607;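 active = mean inhibition at 8 µM reaching about 37%, which flags the compound as non-specific, limit read from the data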;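 note: p53-null SaOS-2 cells with luciferase driven by a doxycycline-inducible promoter; compound on cells about two nights before reading with doxycycline added after day one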
# A number is an active result; . = inactive; / = no result given.
SMILES,MPTP inh,Calb FLC,SKKanGAS inh,CSC inhib,Beta cell apopt,Mdm2 MdmX PPI,Mdm2 MdmX conf,FLuc counter
COC(=O)C1=C(c2ccccc2OCc2ccccc2)C[C@@H]2CC[C@H]1N2C(=O)NC1CCN(Cc2ccccc2)CC1,.,/,/,.,.,51,.,/
CCN1CCN(c2ncnc3ccc(Br)cc23)CC1,.,.,.,/,.,62,62,42
Cc1ccc(-c2cc(-c3ccc(C)cc3)[n+](-c3ccc(C(=O)[O-])cc3)c(-c3ccc(C)cc3)c2)cc1,.,.,78,.,98,.,/,/
CCC(=NCc1ccco1)c1c(O)n(-c2ccc(C)cc2)c(=O)[nH]c1=O,.,.,.,.,.,.,/,/
O=C(Nc1ccc(C(F)(F)F)cc1)c1cccn(Cc2ccc3c(c2)OC(F)(F)O3)c1=O,.,.,.,90,.,.,/,/
c1ccc2c(CN3CCCCCC3)c[nH]c2c1,.,.,.,.,100,.,/,/
CC1OC(OC2C(O)CC(OC3C(O)CC(OC4CCC5(C)C(CCC6C5CCC5(C)C(C7=CC(=O)OC7)C(O)CC65O)C4)OC3C)OC2C)CC(O)C1O (centres undefined),.,/,/,/,/,/,/,/
N=C1c2ccccc2CN1c1cccc([N+](=O)[O-])c1,.,.,.,.,.,.,/,/
N[C@@H](Cc1ccc(N(CCCl)CCCl)cc1)C(=O)O,.,/,/,.,.,68,.,36
COC(=O)C1=C(c2ccc(F)cc2OCc2ccccc2)C[C@@H]2CC[C@H]1N2C(=O)NCc1ccccc1,.,/,/,.,.,.,/,/
CCOC(=O)c1ccc(-[n+]2c(-c3ccccc3)cc(-c3ccccc3)cc2-c2ccccc2)cc1,/,.,.,.,123,93,61,.
c1ccc2c(CN3CCOCC3)c[nH]c2c1,.,.,.,.,/,.,/,/
COC(=O)C1=C(c2ccc(F)cc2OCc2ccccc2)C[C@@H]2CC[C@H]1N2C(=O)NC1CCN(Cc2ccccc2)CC1,.,/,/,.,.,76,.,60
CCOC(=O)c1cccc(-[n+]2c(-c3ccccc3)cc(-c3ccccc3)cc2-c2ccccc2)c1,.,.,.,.,135,89,50,.
N#CC1c2ccccc2-n2nncc2CN1S(=O)(=O)c1ccc(Cl)cc1 (centres undefined),.,/,/,/,/,/,/,/
O=C1NC(=O)N(c2ccccc2)C(=O)/C1=C\C=C\c1ccccc1,.,.,.,.,.,78,.,/
COc1cc2c(cc1OC)-c1c(OC)c(OC)c(OC)c3ccnc(c13)C2=O,/,.,.,.,89,72,44,.
CCC(=O)N1CC(=O)Nc2ccc(Br)cc2C1c1ccccc1 (centres undefined),.,.,.,.,.,.,/,/
CC1CCN(CC(=O)c2cccc(C(F)(F)F)c2)CC1,.,.,.,.,.,.,/,/
O=c1[nH]c(O)c(N=Nc2cc(C(F)(F)F)ccc2Cl)c(=O)[nH]1,.,.,.,.,.,.,/,/
C[N+]12CCC(CC1)C(C(O)(c1cccc(Cl)c1)c1cccc(Cl)c1)C2 (centres undefined),.,.,.,.,.,.,/,/
CC1OC(OC2C=C3CCC4C(CCC5(C)C(c6ccc(=O)oc6)CCC45O)C3(C)CC2)C(O)C(OC2OC(CO)C(O)C(O)C2O)C1O (centres undefined),.,/,/,/,/,/,/,/
C[C@@H]1O[C@@H](O[C@H]2C[C@@H](O)[C@]3(CO)[C@H]4[C@H](O)C[C@]5(C)[C@@H](C6=CC(=O)OC6)CC[C@]5(O)[C@@H]4CC[C@]3(O)C2)[C@H](O)[C@H](O)[C@H]1O,/,/,.,95,.,83,80,.
N=C1c2ccccc2CN1c1ccc(F)c([N+](=O)[O-])c1,.,.,.,.,.,53,.,/
COc1ccc(/C=C/C(=O)c2c(O)n(CCC3=CCCCC3)c(=O)[nH]c2=O)cc1OC,.,.,.,.,.,69,.,/
SMILES,MPTP inh,Calb FLC,SKKanGAS inh,CSC inhib,Beta cell apopt,Mdm2 MdmX PPI,Mdm2 MdmX conf,FLuc counter
CCOc1ccc(-c2c(C)n(-c3ccc(OCC)cc3)c3[n+]2CCCCC3)cc1,.,87,.,.,/,88,87,49
COC(=O)[C@@H]1C[C@H]1[C@@H](NP(=O)(c1ccccc1)c1ccccc1)c1ccccc1,.,.,.,.,.,56,40,63
COc1cccc(NP(=O)(Oc2ccccc2)Oc2ccccc2)c1,.,.,.,99,.,58,53,37
CCOC(=O)c1ccccc1C(=O)OCC,.,.,.,.,.,.,/,/
Cc1ccc(C(O)(c2ccc(C)c(C)c2)C2CN3CCC2CC3)cc1C (centres undefined),.,.,.,.,.,61,44,74
Cc1cc(C)cc(N2C(=O)NC(=O)/C(=C\C=C\c3ccco3)C2=O)c1,.,.,.,.,.,/,/,/
COc1cc(CC2(CCc3ccncc3)C(=O)NC(=O)NC2=O)cc(OC)c1OC,.,.,.,.,/,.,/,/
CCN(CC(=O)Nc1ccc(C#N)c(Cl)c1)CC(=O)NC1CCS(=O)(=O)C1 (centres undefined),.,/,/,/,/,.,/,/
Cc1ccc(-n2nc(C)c(C3C(C#N)=C(N)Oc4c3c(=O)oc3ccccc43)c2Cl)cc1 (centres undefined),/,.,119,/,/,/,/,/
Cc1ccc(N2C(=O)NC(=O)/C(=C/C=C/c3ccco3)C2=O)cc1,.,.,.,79,.,54,.,/
CC(=O)c1cc(C(C)=O)c(C)[n+](C)c1C,.,.,.,.,/,.,/,/
CC/C(=N\Nc1ccccc1)c1c(O)n(-c2ccc(OC)cc2)c(=O)[nH]c1=O,.,.,.,76,.,.,/,/
NC(Cc1ccccc1)c1nn[nH]n1 (centres undefined),.,/,/,/,/,/,/,/
O=C(NCCN1CCCCC1)c1ccc(Cl)nc1Cl,.,.,.,.,.,.,/,/
CCOc1ccc(-n2c(-c3ccoc3)nc3ccccc3c2=O)cc1,.,.,.,/,/,.,/,/
OCC[n+]1c2ccccc2nc2ccc(N3CCOCC3)cc21,.,.,.,.,.,.,/,/
CC(=O)O[C@H]1CCC2C3CC[C@H]4[C@@H](O)[C@H](O)CC[C@]4(C)C3CC[C@@]21C (some centres undefined),.,/,/,/,/,/,/,/
CCc1cc2c(N3CCN(C)CC3)ncnc2s1,.,.,.,.,.,.,/,/
COc1cccc(NP(=O)(Oc2ccccc2Cl)Oc2ccccc2Cl)c1,.,.,.,.,.,.,/,/
O=C(N/N=C/c1c(O)n(C2CCCCC2)c(=S)[nH]c1=O)c1ccccc1,.,/,80,.,.,.,/,/
COC(=O)C1=C(c2cccc(OCc3ccccc3)c2)C[C@@H]2CC[C@H]1N2C(=O)NC1CCN(Cc2ccccc2)CC1,.,/,/,.,.,61,40,71
O=C1NC2C(O)C(O)C(O)C(O)C2c2cc3c(c(O)c21)OCO3 (centres undefined),.,/,/,/,/,/,/,/

# Source: PubChem (several laboratories)
